Laboratory results taken from PubChem BioAssay (Tox21).
Values joined by “and” are separate entries in the source; they are usually repeats but may differ in a detail not shown here. Equal values may be shown once. Records with an inconclusive call do not appear. Where a call stands in place of a potency, no number is given. More than one record can exist for a structure, and the calls need not agree. Active and inactive are the calls of the source. Unless noted, the call rests on the fitted dose curve; in most records, active means well fitted curve in the direction sought with a large enough effect in the repeat runs; inconclusive means weak or mixed curves; inactive means no such curve, though single readings can be large; an effect the other way counts as inactive or inconclusive.

Legend:
[1] = qHTS assay for small molecule agonists of the p53 signaling pathway (AID 651631; calls by dose curve; further: nearly all actives have a fitted effect of over 15% in size)
Outline: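 HCT-116 cells carrying a beta-lactamase reporter under p53 response elements were dosed with compound for 16 h at 37 °C. LiveBLAzer B/G FRET substrate was then added for 2 h at room temperature, and fluorescence intensity was read to detect pathway agonism.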

[2] = qHTS assay for small molecules that induce genotoxicity in human embryonic kidney cells expressing luciferase-tagged ATAD5 (AID 651632); further: nearly all actives have a fitted effect of over 15% in size
Outline: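 A rise in luciferase signal from ATAD5-tagged HEK293T cells marks genetic stress. Cells were exposed to compounds for 16 hr at 37C, 5% CO2, then luciferase was quantified after a 30 min room-temperature incubation with Amplite.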

[3] = qHTS assay for small molecule agonists of the p53 signaling pathway - cell viability (AID 651633; calls by dose curve;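 further: p53RE-bla HCT reporter cells with a stable beta-lactamase p53 reporter; series mostly up to about 83 µM; nearly all actives have a fitted effect of over 30% in size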)
Outline: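 p53RE-bla cells were treated with compound for 16 hours at 37 C. Cytotoxicity was then measured as CellTiter-Glo luminescence after 30 min at room temperature.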

[4] = qHTS assay for small molecules that induce genotoxicity in human embryonic kidney cells expressing luciferase-tagged ATAD5 - cell viability (AID 651634; calls by dose curve; further: nearly all actives have a fitted effect of over 25% in size)
Outline: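 Cytotoxicity counter-readout: after 15.5 hr compound treatment at 37C, live-cell protease activity in ATAD5-luciferase HEK293T cells measured by CellTiter-Fluor fluorescence, 30 min development at 37C.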

[5] = qHTS assay for small molecule disruptors of the mitochondrial membrane potential - cell viability (AID 720634; calls by dose curve; further: nearly all actives have a fitted effect of over 20% in size; further: potency means the concentration at half of the fitted maximal effect)
Outline: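 Cytotoxicity was quantified from ATP content by CellTiter-Glo luminescence in the same wells as the MMP dye read-out. HepG2 (2,000 cells/well) were plated overnight and exposed to compounds for 1 hr at 37 C.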

[6] = qHTS assay for small molecule disruptors of the mitochondrial membrane potential (AID 720635); further: potency means the concentration at half of the fitted maximal effect
Outline: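 HepG2 cells exposed to compound 1 hr at 37C, then Mito-MPS dye 30 min. Ratio read of aggregate (540/590 nm) versus monomer (490/535 nm) fluorescence.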

[7] = qHTS assay to test for compound auto fluorescence at 590 nm (red) in HepG2 cells (AID 720674)
Outline: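 Seeding: 2,000 HepG2 cells/well, MEM/10% FBS, overnight 37 C. Dosing: compound vs DMSO. Incubation: 1 hr, 37 C, 5% CO2. Read: fluorescence 540 ex/590 em, Rose Bengal sodium as red reference.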

[8] = qHTS assay to test for compound auto fluorescence at 535 nm (green) in HepG2 cells (AID 720675)
[9] = qHTS assay to test for compound auto fluorescence at 460 nm (blue) in HEK293 cells (AID 720678)
Outline: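 Blue-channel (Ex/Em 405/460 nm) intensity measured in HEK293 cultures after overnight compound exposure at 37C; signal expressed relative to triamterene. Cells plated 2,000 per well in 10% dialyzed FBS medium and allowed 4-5 hr to attach.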

[10] = qHTS assay to test for compound auto fluorescence at 590 nm (red) in HEK293 cells (AID 720679)
Outline: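 Red-channel autofluorescence (Ex/Em 540/590 nm; Rose Bengal sodium reference) was measured after overnight 37C, 5% CO2 exposure of attached HEK293 cells, 2,000 per well in medium with 10% dialyzed FBS.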

[11] = qHTS assay to test for compound auto fluorescence at 535 nm (green) in HEK293 cells (AID 720680)
[12] = qHTS assay to test for compound auto fluorescence at 535 nm (green) in HEK293 cell free culture (AID 720682)
Outline: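 Green-label autofluorescence (485 nm excitation, 535 nm emission) measured on compound added to cell-free culture medium (DMEM, 10% FBS). Output is expressed relative to fluorescein.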

[13] = qHTS assay to test for compound auto fluorescence at 590 nm (red) in HEK293 cell free culture (AID 720683)
Outline: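 Cell-free wells of DMEM with 10% FBS received compound, and intrinsic fluorescence was read at excitation/emission 540/590 nm. Values expressed as equivalence to Rose Bengal sodium.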

[14] = qHTS assay to test for compound auto fluorescence at 590 nm (red) in HepG2 cell free culture (AID 720684)
Outline: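 Rose Bengal sodium served as the reference for red signal. Test compounds were dispensed into serum-containing MEM (10% FBS) without cells, and plates were read at 540/590 nm.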

[15] = qHTS assay to test for compound auto fluorescence at 460 nm (blue) in HepG2 cell free culture (AID 720685)
Outline: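 Cell-free plates of MEM plus 10% FBS received 23 nL compound or DMSO vehicle; blue-channel (405/460 nm) intensity scored against triamterene as reference fluorophore.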

[16] = qHTS assay to test for compound auto fluorescence at 535 nm (green) in HepG2 cell free culture (AID 720686)
[17] = qHTS assay to test for compound auto fluorescence at 460 nm (blue) in HepG2 cells (AID 720687)
Outline: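 HepG2 cells in MEM with 10% FBS, attached overnight at 37 C, were exposed to compound or DMSO for 1 hr at 37 C, 5% CO2. Blue fluorescence was read at 405/460 nm, with triamterene as reference fluorophore.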

[18] = molecular target: Glucocorticoid receptor (Homo sapiens) (UniProt P04150); test: qHTS assay to identify small molecule agonists of the glucocorticoid receptor (GR) signaling pathway (AID 720691; active means well fitted activation curve with a large enough effect in the signal ratio in the repeat runs, not every such curve was filed as active; the % refers to the signal ratio)
Outline: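 Agonist-mode qHTS in HeLa cells stably expressing a glucocorticoid-response-element beta-lactamase reporter. Fluorescence intensity read with FRET substrate (2 h, room temperature) after 18 h compound treatment at 37 C.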

[19] = molecular target: Glucocorticoid receptor (Homo sapiens) (UniProt P04150); test: qHTS assay to identify small molecule antagonists of the glucocorticoid receptor (GR) signaling pathway (AID 720692; active means well fitted inhibition curve with a large enough effect in the signal ratio in the repeat runs, not every such curve was filed as active; the % refers to the signal ratio)
Outline: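 Inhibition of dexamethasone-driven (5 nM final) beta-lactamase expression was measured in GRE-reporter HeLa cells over 18 h at 37C. Fluorescence was read after 2 h with the B/G FRET substrate at room temperature.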

[20] = qHTS assay to test for compound auto fluorescence at 460 nm (blue) in HEK293 cell free culture (AID 720681)
Outline: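 Compounds were added to cell-free DMEM with 10% FBS and fluorescence read directly. The blue channel used 405 nm excitation and 460 nm emission, with triamterene as the reference fluorophore.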

Glucocorticoid receptor (Homo sapiens), sequence (P04150 whole entry, looked up): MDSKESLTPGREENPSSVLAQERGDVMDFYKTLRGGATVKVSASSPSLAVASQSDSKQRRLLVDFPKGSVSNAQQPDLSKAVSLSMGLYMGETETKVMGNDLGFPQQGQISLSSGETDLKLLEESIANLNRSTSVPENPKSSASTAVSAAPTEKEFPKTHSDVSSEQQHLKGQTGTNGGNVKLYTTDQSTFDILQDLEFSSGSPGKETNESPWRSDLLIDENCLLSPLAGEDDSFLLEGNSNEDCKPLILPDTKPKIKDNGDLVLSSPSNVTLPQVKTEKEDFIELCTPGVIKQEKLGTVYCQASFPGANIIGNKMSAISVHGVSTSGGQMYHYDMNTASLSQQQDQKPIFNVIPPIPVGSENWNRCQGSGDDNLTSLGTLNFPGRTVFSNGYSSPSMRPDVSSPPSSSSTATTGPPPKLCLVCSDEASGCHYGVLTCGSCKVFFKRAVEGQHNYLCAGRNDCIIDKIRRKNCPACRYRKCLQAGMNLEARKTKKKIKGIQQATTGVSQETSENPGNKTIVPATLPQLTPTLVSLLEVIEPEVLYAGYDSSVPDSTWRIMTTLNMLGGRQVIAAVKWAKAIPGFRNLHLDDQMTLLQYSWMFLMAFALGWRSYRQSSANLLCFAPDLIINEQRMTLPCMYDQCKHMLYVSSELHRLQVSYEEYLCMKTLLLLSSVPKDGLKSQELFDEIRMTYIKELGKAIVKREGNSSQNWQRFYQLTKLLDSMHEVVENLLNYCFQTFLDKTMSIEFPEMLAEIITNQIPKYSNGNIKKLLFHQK

Row | Structure (SMILES) | Potency [1] | Potency [2] | Potency [3] | Potency [4] | Potency [5] | Potency [6] | outcome [7] | outcome [8] | outcome [9] | outcome [10] | outcome [11] | outcome [12] | outcome [13] | outcome [14] | outcome [15] | outcome [16] | outcome [17] | outcome [18] | Potency [19] | outcome [20]
1 | C=CC(=O)OCCCCCC(C)C | inactive | inactive | inactive | inactive | inactive | inactive | inactive | inactive | inactive | inactive | inactive | inactive | inactive | inactive | inactive | inactive | inactive | – | – | –
2 | [N-]=[N+]=CC(=O)OC[C@H](N)C(=O)O | inactive | inactive | inactive | inactive | inactive | inactive | inactive | – | inactive | inactive | inactive | – | inactive | inactive | inactive | inactive | inactive | – | – | –
3 | C[C@H]1C(=O)O[C@@H]2CCN3CC=C(COC(=O)[C@](C)(O)[C@]1(C)O)[C@H]23 | inactive | inactive | inactive | inactive | – | – | inactive | – | inactive | inactive | – | inactive | inactive | inactive | inactive | inactive | inactive | inactive | inactive | –
4 | COP(=S)(OC)SCN1C(=O)c2ccccc2C1=O | inactive | inactive | inactive | – | inactive | inactive | inactive | inactive | inactive | – | – | inactive | inactive | inactive | inactive | inactive | inactive | inactive | inactive | –
5 | COP(=S)(OC)Oc1ccc(SC)c(C)c1 | inactive | inactive | inactive | – | inactive and 24.3 µM (active) | 53.9 µM (active) and 27.3 µM (active) | inactive | inactive | inactive | – | – | inactive | inactive | inactive | inactive | inactive | inactive | inactive | inactive | –
6 | OCc1ccco1 | inactive | inactive | inactive | – | inactive | inactive | inactive | inactive | inactive | – | – | inactive | inactive | inactive | inactive | inactive | inactive | – | – | inactive
7 | CN(C)CCC#N | inactive | inactive | inactive | inactive | inactive | inactive | inactive | – | inactive | inactive | inactive | inactive | inactive | inactive | inactive | inactive | inactive | inactive | inactive | –
8 | Cc1cc(O)ccc1Cl | inactive | inactive | inactive | inactive | inactive | 10.6 µM (active) and 49.4 µM (active) and 27.3 µM (active) | inactive | – | inactive | inactive | inactive | – | inactive | inactive | inactive | inactive | inactive | inactive | inactive | inactive
